Experimental data taken from PubChem BioAssay (Tox21).
Values joined by “and” are separate entries in the source; they are usually repeats but may differ in a detail not shown here. Equal entries are not always repeated. Records with an inconclusive call do not appear. Where a call stands in place of a potency, no number is given. Some compounds were tested as several samples or in several runs, with calls that do not always agree. Active and inactive are the calls of the source. Calls come from the whole dose curve; as a rule, active = well fitted curve in the direction sought with a large enough effect in the repeat runs; inconclusive = weak or mixed curves; inactive = no such curve, though single readings can be large; an effect the other way counts as inactive or inconclusive.

What was measured:
[1] = molecular target: Cytochrome P450 1A2 (Homo sapiens) (UniProt P05177); experiment: Cytochrome P450 Family 1 Subfamily A Member 2 (CYP1A2) small molecule antagonists: luciferase reporter qHTS assay (AID 1671199); details: P450-Glo CYP1A2 enzyme, luciferin luminescence, 1 h; series mostly up to 53 µM
Chain of Cytochrome P450 1A2 (Homo sapiens) (P05177 whole entry, looked up): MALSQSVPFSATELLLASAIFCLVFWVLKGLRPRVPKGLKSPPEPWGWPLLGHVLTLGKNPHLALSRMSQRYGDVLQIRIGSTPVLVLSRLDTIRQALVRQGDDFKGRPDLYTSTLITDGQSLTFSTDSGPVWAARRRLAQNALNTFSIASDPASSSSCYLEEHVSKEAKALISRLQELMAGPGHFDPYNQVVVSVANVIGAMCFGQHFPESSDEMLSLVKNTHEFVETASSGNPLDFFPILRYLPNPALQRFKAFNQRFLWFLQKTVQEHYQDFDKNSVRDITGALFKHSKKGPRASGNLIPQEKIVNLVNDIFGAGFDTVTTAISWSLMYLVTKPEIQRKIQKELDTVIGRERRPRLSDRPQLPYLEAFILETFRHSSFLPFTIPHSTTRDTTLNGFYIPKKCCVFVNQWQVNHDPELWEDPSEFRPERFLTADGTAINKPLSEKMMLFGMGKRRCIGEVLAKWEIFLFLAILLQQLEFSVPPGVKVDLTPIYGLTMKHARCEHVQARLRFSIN
Procedure, shortened: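 Read-out is luminescence from luciferin detection reagent (20 min) proportional to CYP1A2 activity; compounds in DMSO preincubated 10 min with enzyme and proluciferin substrate, then NADPH regeneration solution, 1 h, room temperature.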

[2] = molecular target: Voltage-gated inwardly rectifying potassium channel KCNH2 (Homo sapiens) (UniProt Q12809); experiment: Human Ether-a-go-go-Related Gene (hERG) channel small molecule antagonists: fluorescence cell-based qHTS assay (AID 1671200); details: hERG-U2OS cells, FluxOR thallium flux fluorescence; series mostly up to 76.8 µM
Chain of Voltage-gated inwardly rectifying potassium channel KCNH2 (Homo sapiens) (Q12809 whole entry, looked up): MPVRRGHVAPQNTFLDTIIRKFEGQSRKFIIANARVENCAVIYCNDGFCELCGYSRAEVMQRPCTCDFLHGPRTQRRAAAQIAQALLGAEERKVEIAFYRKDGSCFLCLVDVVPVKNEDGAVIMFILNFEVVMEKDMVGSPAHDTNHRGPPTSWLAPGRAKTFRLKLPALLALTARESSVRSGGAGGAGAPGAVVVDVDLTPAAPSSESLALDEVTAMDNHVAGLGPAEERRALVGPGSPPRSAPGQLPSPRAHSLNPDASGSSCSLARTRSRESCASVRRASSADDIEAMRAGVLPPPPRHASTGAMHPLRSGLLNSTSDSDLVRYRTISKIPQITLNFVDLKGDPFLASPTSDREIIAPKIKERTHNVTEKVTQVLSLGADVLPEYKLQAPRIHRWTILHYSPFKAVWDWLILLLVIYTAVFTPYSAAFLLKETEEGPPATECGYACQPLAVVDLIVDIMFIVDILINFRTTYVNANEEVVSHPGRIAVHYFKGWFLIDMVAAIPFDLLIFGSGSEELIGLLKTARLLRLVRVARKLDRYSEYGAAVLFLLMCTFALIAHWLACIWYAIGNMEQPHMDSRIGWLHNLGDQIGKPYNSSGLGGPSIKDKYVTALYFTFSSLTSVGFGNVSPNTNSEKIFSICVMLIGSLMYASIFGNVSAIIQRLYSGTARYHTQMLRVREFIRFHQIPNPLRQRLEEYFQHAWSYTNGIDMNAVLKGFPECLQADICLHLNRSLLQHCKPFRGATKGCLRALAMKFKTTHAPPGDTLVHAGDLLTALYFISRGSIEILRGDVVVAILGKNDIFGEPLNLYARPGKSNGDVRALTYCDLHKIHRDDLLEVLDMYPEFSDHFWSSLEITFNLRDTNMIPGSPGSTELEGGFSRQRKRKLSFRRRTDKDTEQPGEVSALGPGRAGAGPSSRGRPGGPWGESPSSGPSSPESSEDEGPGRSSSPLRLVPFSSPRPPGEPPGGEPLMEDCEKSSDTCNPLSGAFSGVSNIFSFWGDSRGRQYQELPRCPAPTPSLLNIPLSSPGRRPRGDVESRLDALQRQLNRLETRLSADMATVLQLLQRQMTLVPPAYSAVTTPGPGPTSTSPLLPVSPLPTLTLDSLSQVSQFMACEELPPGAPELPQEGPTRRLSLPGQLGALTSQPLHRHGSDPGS
Procedure, shortened: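 hERG-U2OS cells plated overnight at 37 C, loaded with FluxOR II dye 1 h at RT in dark; after 10 min, thallium stimulus added. Fluorescence (480/540 nm) read kinetically for 2 min at 1 s intervals.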

[3] = molecular target: Cytochrome P450 3A4 (Homo sapiens) (UniProt P08684); experiment: Cytochrome P450 Family 3 Subfamily A Member 4 (CYP3A4) small molecule antagonists: luciferase reporter qHTS assay (AID 1671201); details: P450-Glo CYP3A4 enzyme, luciferin luminescence, 1 h; series mostly up to 115 µM
Chain of Cytochrome P450 3A4 (Homo sapiens) (P08684 whole entry, looked up): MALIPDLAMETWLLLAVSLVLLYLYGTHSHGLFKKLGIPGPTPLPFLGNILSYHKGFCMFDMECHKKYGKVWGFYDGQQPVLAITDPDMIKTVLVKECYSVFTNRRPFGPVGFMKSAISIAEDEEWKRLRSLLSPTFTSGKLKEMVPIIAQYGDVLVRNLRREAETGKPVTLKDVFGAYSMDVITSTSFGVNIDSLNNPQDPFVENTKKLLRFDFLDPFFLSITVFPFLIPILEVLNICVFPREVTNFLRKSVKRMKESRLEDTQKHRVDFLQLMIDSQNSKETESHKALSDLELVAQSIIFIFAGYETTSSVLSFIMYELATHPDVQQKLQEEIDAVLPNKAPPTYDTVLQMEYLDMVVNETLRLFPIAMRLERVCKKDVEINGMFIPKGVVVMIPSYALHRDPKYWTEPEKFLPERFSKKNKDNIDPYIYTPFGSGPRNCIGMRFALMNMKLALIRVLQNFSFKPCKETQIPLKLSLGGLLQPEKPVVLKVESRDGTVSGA
Procedure, shortened: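 P450-Glo CYP3A4 luminescent assay: compounds preincubated 10 min at room temperature with enzyme and proluciferin substrate, NADPH regeneration added, 1 h room-temperature reaction, stopped with luciferin detection reagent; luminescence read after 20 min. Ketoconazole positive control.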
Note: nearly all actives have a fitted effect of over 50% in size.
Potency is the fitted concentration of half-maximal effect.

Compound	Potency [1]	Potency [2]	Potency [3]
C=CC(=O)OCCCCCCOC(=O)C=C	28.6 µM (active) and 31.7 µM (active)	inactive	40.4 µM (active)
COc1ccc(CCN(C)CCCC(C#N)(c2ccc(OC)c(OC)c2)C(C)C)cc1OC (centres undefined)	inactive	–	–
CCCOC(=O)c1cc(O)c(O)c(O)c1	39.7 µM (active) and 39.9 µM (active)	inactive	inactive
CCCCN(CCO)CCCC	–	inactive	inactive
CC(C)(C)NC(=O)[C@@H]1CN(Cc2cccnc2)CCN1C[C@@H](O)C[C@@H](Cc1ccccc1)C(=O)N[C@H]1c2ccccc2C[C@H]1O	–	inactive	–
C=CC(=O)OCCCCCCCC	–	inactive	inactive
COc1ccc(COC(C)=O)cc1	28.8 µM (active) and 44.8 µM (active)	inactive	inactive
Cc1cccc([N+](=O)[O-])c1C(=O)O	–	inactive	inactive
CC[C@]1(O)C[C@@H]2CN(CCc3c([nH]c4ccccc34)[C@@](C(=O)OC)(c3cc4c(cc3OC)N(C)[C@H]3[C@@](O)(C(=O)OC)[C@H](OC(C)=O)[C@]5(CC)C=CCN6CC[C@]43[C@@H]65)C2)C1	–	inactive	–
CCc1ccc(C(c2ccc(CC)cc2)C(Cl)Cl)cc1	40.6 µM (active)	inactive	inactive
Oc1c(Cl)cc(Cl)c(Cl)c1Cc1c(O)c(Cl)cc(Cl)c1Cl	inactive	inactive	inactive
Nc1cc(S(=O)(=O)O)cc2cc(S(=O)(=O)O)cc(O)c12	inactive and 39.9 µM (active)	inactive	inactive
CC(C)(C)c1ccccc1	20 µM (active)	inactive	inactive
O=C(Oc1ccccc1)c1ccccc1O	35.7 µM (active) and 35.6 µM (active) and 28.8 µM (active)	inactive	inactive
c1ccc2c(c1)CCCC2C1=NCCN1 (centres undefined)	–	inactive	–
CC[C@@H](N)CO	–	inactive	inactive
CCCN[C@H]1CCc2nc(N)sc2C1	–	inactive	–
N[C@@H]1CONC1=O	inactive	inactive	inactive
NC(=Nc1ccccc1)Nc1ccccc1	50.2 µM (active) and inactive	–	inactive
COC(=O)/C=C/c1ccccc1	15.9 µM (active) and 28.3 µM (active)	inactive	inactive

Compound	Potency [1]	Potency [2]	Potency [3]
CN(C)c1ccc2nc3ccc(=[N+](C)C)cc-3sc2c1	–	inactive	–
O=c1n(CC2CO2)c(=O)n(CC2CO2)c(=O)n1CC1CO1 (centres undefined)	–	inactive	inactive
CC(=O)C1=C(C)[C@@H]2C[C@@]3(C1)[C@H](C)CC[C@H]3C2(C)C	–	24.5 µM (active)	25.2 µM (active)
NC(N)=Nc1nc(CSCC/C(N)=N/S(N)(=O)=O)cs1	inactive	–	inactive
Cc1cc(Cc2cc(C)cc(C(C)(C)C)c2O)c(O)c(C(C)(C)C)c1	25.3 µM (active)	39.1 µM (active)	5.67 µM (active) and 8.94 µM (active)
CC(C)(C)NCC(O)c1cc(O)cc(O)c1 (centres undefined)	inactive	inactive	inactive
CNC1(C)C2CCC(C2)C1(C)C (centres undefined)	inactive	inactive	inactive
C[N+]1([O-])CCOCC1	31.6 µM (active)	inactive	inactive
O=C(OCc1ccccc1)c1ccc(O)cc1	–	inactive	–
Cc1ccnc2c1NC(=O)c1cccnc1N2C1CC1	33 µM (active) and inactive	inactive	inactive
c1ccc2n[nH]nc2c1	inactive	inactive	inactive
NC12CC3CC(CC(C3)C1)C2	–	inactive	–
CC(=O)CC(C)=O	inactive	inactive	inactive
Clc1ccc2c(c1)C(N1CCNCC1)=Nc1ccccc1O2	–	43.6 µM (active) and 19 µM (active)	7.96 µM (active) and 4.9 µM (active)
O=Cc1ccc(Cl)cc1	–	inactive	inactive
CC(N)=O	–	inactive	inactive
Nc1cc(Cl)c(-c2cc(Cl)c(N)cc2Cl)cc1Cl	11.2 µM (active) and 12.6 µM (active)	inactive	2 µM (active) and 3.56 µM (active)
OCC(CO)N[C@H]1C[C@](O)(CO)[C@@H](O)[C@H](O)[C@H]1O	inactive	inactive	inactive
O=C(O)c1cc(Cl)cc(Cl)c1	–	inactive	inactive
